From PubChem BioAssay (Tox21)
Inconclusive results are not listed. Activity calls are given as the source filed them. Unless noted, the call rests on the fitted dose curve; in most records, active means well fitted curve in the direction sought with a large enough effect in the repeat runs; inconclusive means weak or mixed curves; inactive means no such curve, though single readings can be large; an effect the other way counts as inactive or inconclusive.

Columns and labels:
[1] = qHTS assay for small molecule agonists of the p53 signaling pathway (AID 651631; calls by dose curve; further: nearly all actives have a fitted effect of over 15% in size)
Method in brief: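 Beta-lactamase reporter activity under p53 response elements was quantified in HCT-116 cells by FRET fluorescence, following 16 h incubation with test compounds at 37 °C and 2 h substrate development at room temperature.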

[2] = qHTS assay for small molecules that induce genotoxicity in human embryonic kidney cells expressing luciferase-tagged ATAD5 (AID 651632); further: nearly all actives have a fitted effect of over 15% in size
Method in brief: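 HEK293T cells carrying luciferase-tagged ATAD5 were given compound or DMSO vehicle and incubated 16 hr at 37C, 5% CO2. Luciferase activity was read after 30 min at room temperature with Amplite; a rise signals genotoxic stress.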

[3] = qHTS assay for small molecule agonists of the p53 signaling pathway - cell viability (AID 651633; calls by dose curve;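 further: p53RE-bla HCT reporter cells with a stable beta-lactamase p53 reporter; series mostly up to about 83 µM; nearly all actives have a fitted effect of over 30% in size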)
Method in brief: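 p53RE-bla cells, seeded at 4,000 per well and rested 5 h at 37 C/5% CO2, received compounds in DMSO for 16 h at 37 C. CellTiter-Glo was then added, and luminescence was read after 30 min at room temperature to gauge cytotoxicity.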

[4] = qHTS assay for small molecules that induce genotoxicity in human embryonic kidney cells expressing luciferase-tagged ATAD5 - cell viability (AID 651634; calls by dose curve; further: nearly all actives have a fitted effect of over 25% in size; further: potency means the concentration at half of the fitted maximal effect)
Method in brief: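 HEK293T cells carrying luciferase-tagged ATAD5, 2,000 cells/well, exposed to compound for 15.5 hr at 37C. Viability read as live-cell protease activity by CellTiter-Fluor fluorescence after 30 min at 37C.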

[5] = qHTS assay for small molecule disruptors of the mitochondrial membrane potential - cell viability (AID 720634; calls by dose curve;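 further: human HepG2 liver cancer cells; series mostly up to about 83 µM; nearly all actives have a fitted effect of over 20% in size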)
Method in brief: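 HepG2 cells, 2,000 per well, attached overnight, then treated 1 hr at 37 C, 5% CO2. Viability read as ATP by CellTiter-Glo luminescence after 30 min at room temperature. Read in the same wells as the m-MPI membrane-potential dye assay.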

[6] = qHTS assay for small molecule disruptors of the mitochondrial membrane potential (AID 720635)
Method in brief: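 HepG2 cells (2,000/well) attached overnight at 37C, then took compound for 1 hr at 37C, 5% CO2. Mito-MPS dye was added for 30 min; fluorescence was read at 490/535 nm (monomers) and 540/590 nm (aggregates).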

[7] = qHTS assay to test for compound auto fluorescence at 590 nm (red) in HepG2 cells (AID 720674)
Method in brief: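 Rose Bengal sodium served as the red fluorophore standard. HepG2 monolayers (overnight attachment, MEM with 10% FBS) were exposed to test compounds for 1 hr at 37 C and read at Ex 540/Em 590 nm.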

[8] = qHTS assay to test for compound auto fluorescence at 535 nm (green) in HepG2 cells (AID 720675)
[9] = qHTS assay to test for compound auto fluorescence at 460 nm (blue) in HEK293 cells (AID 720678)
Method in brief: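 Intrinsic compound fluorescence is recorded in live HEK293 cultures after overnight incubation at 37C, 5% CO2, using excitation 405 nm and emission 460 nm. Values are referenced to triamterene.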

[10] = qHTS assay to test for compound auto fluorescence at 590 nm (red) in HEK293 cells (AID 720679)
Method in brief: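 Red autofluorescence, HEK293 cells: 2,000 cells/well; attach 4-5 hr 37C; add 23 nL cpd or DMSO; incubate o/n 37C 5% CO2; read Ex540/Em590; Rose Bengal sodium reference.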
On the % scale 0 is the no-effect control and ±100 the full control effect.

NC(=O)NC(=O)Cc1ccccc1
inactive: outcome [1] | outcome [2] | outcome [3] | Potency [4] | outcome [5] | Potency [6] | outcome [7] | outcome [8] | outcome [9] | outcome [10]

O=c1[nH]c(=O)c2ccccc2o1
inactive: outcome [1] | outcome [2] | outcome [3] | Potency [4] | outcome [5] | Potency [6] | outcome [7] | outcome [8] | outcome [9] | outcome [10]

COc1cc([N+](=O)[O-])ccc1N
active: Potency [4] 54.5 µM
inactive: outcome [1] | outcome [2] | outcome [3] | outcome [5] | Potency [6] | outcome [7] | outcome [8] | outcome [9] | outcome [10]

CCCCC(C)C(=O)O (stereo not given)
inactive: outcome [1] | outcome [2] | outcome [3] | Potency [4] | outcome [5] | Potency [6] | outcome [7] | outcome [8] | outcome [9] | outcome [10]

CCCCCCCCCCCCCCCC(=O)NCCO
inactive: outcome [1] | outcome [2] | outcome [3] | Potency [4] | outcome [5] | Potency [6] | outcome [7] | outcome [8] | outcome [9] | outcome [10]

Nc1cc(C(=O)O)ccc1Cl
inactive: outcome [1] | outcome [2] | outcome [3] | Potency [4] | outcome [5] | Potency [6] | outcome [7] | outcome [8] | outcome [9] | outcome [10]

Nc1ccc(S(=O)(=O)Nc2ccccn2)cc1
inactive: outcome [1] | outcome [2] | outcome [3] | Potency [4] | outcome [5] | Potency [6] | fluorescence, relative to Rose Bengal [7] 0.667% [at 18.6 µM] | fluorescence, % of fluorescein control [8] -0.201% [at 18.6 µM] | fluorescence, % of triamterene [9] -0.296% [at 18.6 µM] | fluorescence, % of fluorescent control [10] 0.278% [at 18.6 µM]

O=C(COCCOCCOCC(=O)Nc1c(I)cc(I)c(C(=O)O)c1I)Nc1c(I)cc(I)c(C(=O)O)c1I
inactive: outcome [1] | outcome [2] | outcome [3] | Potency [4] | outcome [5] | Potency [6] | outcome [7] | outcome [8] | outcome [9] | outcome [10]

C=C[Si](C)(C)O[Si](C)(C)C=C
inactive: outcome [1] | outcome [2] | outcome [3] | Potency [4] | outcome [5] | Potency [6] | outcome [7] | outcome [8] | outcome [9] | outcome [10]

CC(=O)OCCCc1ccccc1
inactive: outcome [1] | outcome [2] | outcome [3] | Potency [4] | outcome [5] | Potency [6] | outcome [7] | outcome [8] | outcome [9] | outcome [10]

NS(=O)(=O)c1cc2c(cc1Cl)NC(CC1CCCC1)NS2(=O)=O (stereo not given)
inactive: outcome [1] | outcome [2] | outcome [3] | Potency [4] | outcome [5] | Potency [6] | fluorescence, relative to Rose Bengal [7] -0.14% [at 18.6 µM] | fluorescence, % of fluorescein control [8] -0.0768% [at 18.6 µM] | fluorescence, % of triamterene [9] -0.024% [at 18.6 µM] | fluorescence, % of fluorescent control [10] -0.246% [at 18.6 µM]

C1=C\CC/C=C\CC/1
inactive: outcome [1] | outcome [2] | outcome [3] | Potency [4] | outcome [5] | Potency [6] | outcome [7] | outcome [8] | outcome [9] | outcome [10]

COC(=O)CCC(=O)O
inactive: outcome [1] | outcome [2] | outcome [3] | Potency [4] | outcome [5] | Potency [6] | outcome [7] | outcome [8] | outcome [9] | outcome [10]

CC1CCC(C(C)(C)S)C(=O)C1 (stereo not given)
inactive: outcome [1] | outcome [2] | outcome [3] | Potency [4] | outcome [5] | Potency [6] | outcome [7] | outcome [8] | outcome [9] | outcome [10]

CCOC(=O)CCc1ccccc1
inactive: outcome [1] | outcome [2] | outcome [3] | Potency [4] | outcome [5] | Potency [6] | outcome [7] | outcome [8] | outcome [9] | outcome [10]

C[C@H]1O[C@H](O[C@H]2[C@H](O)[C@@H](O)[C@@H](O[C@H]3[C@H](O)[C@@H](O)[C@H](O)O[C@@H]3CO)O[C@@H]2CO)[C@H](O)[C@@H](O)[C@@H]1N[C@H]1C=C(CO)[C@@H](O)[C@H](O)[C@H]1O
inactive: outcome [1] | outcome [2] | outcome [3] | Potency [4] | outcome [5] | Potency [6] | outcome [7] | outcome [8] | outcome [9] | outcome [10]

CC(=O)OC(C)c1ccccc1 (stereo not given)
inactive: outcome [1] | outcome [2] | outcome [3] | Potency [4] | outcome [5] | Potency [6] | outcome [7] | outcome [8] | outcome [9] | outcome [10]

CCCCCC1CCCC(=O)O1 (stereo not given)
inactive: outcome [1] | outcome [2] | outcome [3] | Potency [4] | outcome [5] | Potency [6] | outcome [7] | outcome [8] | outcome [9] | outcome [10]

CCN(CCO)c1cccc(C)c1
inactive: outcome [1] | outcome [2] | outcome [3] | Potency [4] | outcome [5] | Potency [6] | outcome [7] | outcome [8] | outcome [9] | outcome [10]

CC(=O)c1ccc2c(c1)CCCC2
inactive: outcome [1] | outcome [2] | outcome [3] | Potency [4] | outcome [5] | Potency [6] | outcome [7] | outcome [8] | outcome [9] | outcome [10]

O=C1OC(=O)c2ccccc21
inactive: outcome [1] | outcome [2] | outcome [3] | Potency [4] | outcome [5] | Potency [6] | outcome [7] | outcome [8] | outcome [9] | outcome [10]

COC(OC)C(C)c1ccccc1 (stereo not given)
inactive: outcome [1] | outcome [2] | outcome [3] | Potency [4] | outcome [5] | Potency [6] | outcome [7] | outcome [8] | outcome [9] | outcome [10]

CC(=O)/C=C/c1ccco1
inactive: outcome [1] | outcome [2] | outcome [3] | Potency [4] | outcome [5] | Potency [6] | outcome [7] | outcome [8] | outcome [9] | outcome [10]
